# Data reported in PubChem BioAssay (NCATS).
# Inconclusive results are not listed. Entries that show only a call come without a potency. Unmarked numbers belong to inactive results. The source made the active and inactive calls. The call rests on the fitted dose curve; in most records, active means well fitted curve in the direction sought with a large enough effect; inconclusive means small, poorly fitted or top-dose-only effect, or another doubt; inactive means no such curve, though single readings can be large; an effect the other way counts as inactive or inconclusive.
# How the values were obtained:
# HEK293 = test: Cytotoxic Profiling of Annotated Libraries Using Quantitative High-Throughput Screening (AID 1296008); conditions: Five cell lines viability, CellTiter-Glo ATP luminescence, 48-72 h; max response: hits give low values; further: nearly all actives have a fitted effect of over 60% in size; further: potency means the concentration at half of the fitted maximal effect
# How it was run: (§1)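 Cytotoxicity was measured as CellTiter-Glo ATP luminescence, read after 10 min at room temperature. Compound treatment of the cells lasted 48 or 72 hr at 37 degrees Celsius in a qHTS format.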
# HaCat [1] = test: as above; conditions: Five cell lines viability, CellTiter-Glo ATP luminescence, 48-72 h; max response: hits give low values
# How it was run: as §1
# NIH3T3 [2] = test: as above; conditions: Five cell lines viability, CellTiter-Glo ATP luminescence, 48-72 h; max response: hits give low values
# How it was run: as §1
# C33A = test: Primary qHTS to identify gynecologic anti-cancer compounds using libraries of approved drugs and bioactive compounds (AID 1345084); conditions: Gynecologic cancer cell panel viability, ATPlite luminescence, 48 h; series mostly up to 57.5 µM; further: nearly all actives have a fitted effect of over 55% in size; further: potency means the concentration at half of the fitted maximal effect
# How it was run: (§2)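 Cells, 1,000 per well, were allowed to settle for 16 h at 37 C before compound addition. Five concentrations were tested for 48 h, and viability was read by ATPlite luminescence after 15 min at room temperature.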
# CASKI = test: as above; conditions: Gynecologic cancer cell panel viability, ATPlite luminescence, 48 h; series mostly up to 57.5 µM
# How it was run: as §2
# Es-2 = test: as above; conditions: Gynecologic cancer cell panel viability, ATPlite luminescence, 48 h; series mostly up to 57.5 µM
# How it was run: as §2
# HeLa = test: as above; conditions: Gynecologic cancer cell panel viability, ATPlite luminescence, 48 h; series mostly up to 57.5 µM
# How it was run: as §2
# Hek293T = test: as above; conditions: Gynecologic cancer cell panel viability, ATPlite luminescence, 48 h, control line for the selectivity index; series mostly up to 57.5 µM
# How it was run: as §2
# JEG-3 = test: as above; conditions: Gynecologic cancer cell panel viability, ATPlite luminescence, 48 h; series mostly up to 57.5 µM
# How it was run: as §2
# OV90 = test: as above; conditions: Gynecologic cancer cell panel viability, ATPlite luminescence, 48 h; series mostly up to 57.5 µM
# How it was run: as §2
# PA-1 = test: as above; conditions: Gynecologic cancer cell panel viability, ATPlite luminescence, 48 h; series mostly up to 57.5 µM
# How it was run: as §2
# CAOV3 = test: as above; conditions: Gynecologic cancer cell panel viability, ATPlite luminescence, 48 h; series mostly up to 57.5 µM
# How it was run: as §2
# SKOV3 = test: as above; conditions: Gynecologic cancer cell panel viability, ATPlite luminescence, 48 h; series mostly up to 57.5 µM
# How it was run: as §2
# HACAT [3] = test: qHTS assay to identify novel small-molecules to repurpose for Merkel cell carcinoma treatment (AID 1296009); conditions: MCC and control cell lines, CellTiter-Glo viability, 72 h; at 44.8 µM (top of the series) unless noted; further: nearly all actives have a fitted effect of over 60% in size
# How it was run: (§3)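 Cell viability measured by CellTiter-Glo following 72 hr compound treatment at 37 degree celsius, with NPC and MIPE libraries tested in 8- and 11-point concentration series.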
# NIH3T3 [4] = test: as above; conditions: MCC and control cell lines, CellTiter-Glo viability, 72 h; series mostly up to 44.8 µM
# How it was run: as §3
structure (smiles),measurement,setting,value
COc1ccc2c(c1)C(C(=O)N(Cc1ccc(N(C)C)cc1)c1ccc(C(C)C)cc1)CCC2 (stereo unspecified),Potency,HEK293,11.6 µM (active)
same,max response,HaCat [1],-43.6%
same,max response,NIH3T3 [2],3.67%
same,Potency,C33A,inactive
same,Potency,CASKI,inactive
same,Potency,Es-2,inactive
same,Potency,HeLa,inactive
same,Potency,Hek293T,inactive
same,Potency,JEG-3,inactive
same,Potency,OV90,inactive
same,Potency,PA-1,inactive
COc1cc(/C=C2\CCCN([C@@H](C)c3ccc(F)cc3)C2=O)ccc1-n1cnc(C)c1,Potency,HEK293,13 µM (active)
same,max response,HaCat [1],3.5%
same,max response,NIH3T3 [2],-4.02%
same,Potency,CAOV3,inactive
same,Potency,CASKI,inactive
same,Potency,HeLa,inactive
same,Potency,JEG-3,inactive
same,Potency,OV90,inactive
O=C(Nc1ccccc1)N1CCC(Cc2cnc3ccccc3c2)CC1,max response,HEK293,-99.9%
same,max response,HaCat [1],-1.9%
same,max response,NIH3T3 [2],2.45%
same,Potency,C33A,inactive
same,Potency,CAOV3,inactive
same,Potency,CASKI,inactive
same,Potency,Es-2,inactive
same,Potency,HeLa,inactive
same,Potency,Hek293T,inactive
same,Potency,JEG-3,inactive
same,Potency,OV90,inactive
same,Potency,PA-1,inactive
same,Potency,SKOV3,inactive
COc1ccc(-c2ccc3c(N4CCOCC4C)nc(N4CCOCC4C)nc3n2)cc1CO (stereo unspecified),Potency,HEK293,0.146 µM (active)
same,Potency,HaCat [1],2.91 µM (active)
same,Potency,NIH3T3 [2],0.231 µM (active)
same,Potency,Es-2,0.282 µM (active)
same,Potency,Hek293T,0.316 µM (active)
same,Potency,JEG-3,inactive
same,Potency,PA-1,0.282 µM (active)
Cc1cc(NC(=O)c2cccc(NC(=O)/C=C/CN(C)C)c2)ccc1Nc1nccc(-c2cccnc2)n1,Potency,HEK293,9.2 µM (active)
same,Potency,HaCat [1],8.2 µM (active)
same,Potency,NIH3T3 [2],18.4 µM (active)
same,Potency,Es-2,inactive
same,Potency,HeLa,inactive
same,Potency,JEG-3,inactive
same,Potency,OV90,inactive
COc1cc2c(cc1NS(=O)(=O)c1ccc(Br)cc1C)n(C)c(=O)n2C,Potency,HEK293,1.46 µM (active)
same,max response,HaCat [1],0.2%
same,max response,NIH3T3 [2],1.72%
same,Potency,CAOV3,3.55 µM (active)
same,Potency,CASKI,inactive
same,Potency,HeLa,inactive
same,Potency,JEG-3,inactive
same,Potency,PA-1,inactive
CNC(=O)COC(=O)N1CCC(CCc2ccc(Cl)cc2)CC1,Potency,HEK293,14.6 µM (active)
same,outcome,HaCat [1],inactive
same,max response,NIH3T3 [2],-13%
same,outcome,HACAT [3],inactive
same,Potency,C33A,inactive
same,Potency,CAOV3,inactive
same,Potency,CASKI,inactive
same,Potency,Es-2,inactive
same,Potency,HeLa,inactive
same,Potency,Hek293T,inactive
same,Potency,JEG-3,inactive
same,Potency,OV90,inactive
same,Potency,PA-1,inactive
same,Potency,SKOV3,inactive
CNC1CN(c2ccc3c(=O)c(C(=O)O)cn(-c4nccs4)c3n2)CC1OC (stereo unspecified),Potency,HEK293,1.06 µM (active)
same,Potency,HaCat [1],1.68 µM (active)
same,Potency,NIH3T3 [2],0.211 µM (active)
same,"activity change, negative = cytotoxicity",CAOV3,-13% [at 11.6 µM]
same,"activity change, negative = cytotoxicity",CASKI,-25.3% [at 11.6 µM]
same,"activity change, negative = cytotoxicity",HeLa,-22.6% [at 11.6 µM]
same,"activity change, negative = cytotoxicity",JEG-3,-9.7% [at 11.6 µM]
same,"activity change, negative = cytotoxicity",OV90,-6.73% [at 11.6 µM]
same,Potency,PA-1,1.41 µM (active)
CCc1cnc(N2CCC(c3nc(COc4ccc(-n5cnnn5)cc4)cs3)CC2)nc1,Potency,HEK293,13 µM (active)
same,outcome,HaCat [1],inactive
same,max response,NIH3T3 [2],-9.02%
same,outcome,HACAT [3],inactive
same,Potency,C33A,inactive
same,Potency,CAOV3,inactive
same,Potency,CASKI,inactive
same,Potency,HeLa,inactive
same,Potency,JEG-3,inactive
same,Potency,OV90,inactive
same,Potency,PA-1,inactive
CC1CCCC(O)CCC/C=C/c2cc(OS(=O)(=O)O)cc(O)c2C(=O)O1 (stereo unspecified),max response,HEK293,-20.5%
same,max response,HaCat [1],0.348%
same,outcome,NIH3T3 [2],inactive
same,Potency,NIH3T3 [4],inactive
same,Potency,C33A,inactive
same,Potency,CAOV3,inactive
same,Potency,CASKI,inactive
same,Potency,Es-2,inactive
same,Potency,HeLa,inactive
same,Potency,Hek293T,inactive
same,Potency,JEG-3,inactive
same,Potency,OV90,inactive
same,Potency,PA-1,inactive
same,Potency,SKOV3,inactive
C=C[C@@]1(C)C=C2C(=O)C(O)=C3[C@](C)(C(=O)O)CC[C@@H]4C[C@]34[C@]2(O)C(=O)C1,Potency,HEK293,1.8 µM (active)
same,Potency,HaCat [1],10.1 µM (active)
same,Potency,NIH3T3 [2],3.6 µM (active)
same,Potency,Es-2,10 µM (active)
same,Potency,HeLa,inactive
same,Potency,Hek293T,11.2 µM (active)
same,Potency,PA-1,11.2 µM (active)
COc1cc2c(Nc3cc(F)c(Cl)c(Cl)c3)ncnc2cc1OCC1CCCN(C)CCC1,Potency,HEK293,8.2 µM (active)
same,Potency,HaCat [1],0.082 µM (active)
same,Potency,NIH3T3 [2],5.17 µM (active)
same,Potency,CAOV3,12.6 µM (active)
same,Potency,JEG-3,inactive
same,Potency,OV90,15.8 µM (active)
same,Potency,SKOV3,17.8 µM (active)
C#Cc1cccc(Nc2nc3cc(C(=O)O)ccc3c3cncnc23)c1,Potency,HEK293,16.4 µM (active)
same,Potency,HaCat [1],7.31 µM (active)
same,max response,NIH3T3 [2],-50.8%
same,Potency,C33A,inactive
same,Potency,HeLa,11.2 µM (active)
same,Potency,JEG-3,inactive
same,Potency,PA-1,3.55 µM (active)
same,Potency,SKOV3,inactive
OC(c1ccc(-c2ccc(CN3CCN(Cc4ccncc4)CC3)cc2)c(F)c1)(C(F)(F)F)C(F)(F)F,Potency,HEK293,5.17 µM (active)
same,max response,HaCat [1],-9.47%
same,max response,NIH3T3 [2],-11.3%
same,Potency,C33A,inactive
same,Potency,CAOV3,inactive
same,Potency,CASKI,inactive
same,Potency,Es-2,inactive
same,Potency,HeLa,inactive
same,Potency,Hek293T,inactive
same,Potency,JEG-3,inactive
same,Potency,OV90,inactive
same,Potency,SKOV3,inactive
